PubChem BioAssay
Activity calls are given as the source filed them.

Legend:
[1] = small molecules captured by biotinylated probe aFSTL3 – biochemical, small-molecule microarray, fluorescence 635/667, stem cell growth factor project, primary screen (AID 1064); details: higher = more signal;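 note: measures binding of the biotinylated anti-FSTL3 antibody to printed compounds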
[2] = binders from COS7 lysate, DM2A8 probe, primary screen, torsin A project, cell lysate, small-molecule microarray, fluorescence 635/667 (AID 1065); details: higher = more signal, COS7 lysate expressing mutant human TOR1A
[3] = small molecules captured by biotinylated probe aFGF2 – biochemical, small-molecule microarray, fluorescence 635/667, stem cell growth factor project, primary screen (AID 1067); details: higher = more signal;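 note: measures binding of biotinylated aFGF2 protein to printed compounds on slides; z-score merges feature fluorescence and signal-to-noise across triplicate slides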
[4] = small molecules captured by biotinylated probe aFGF10 – biochemical, small-molecule microarray, fluorescence 635/667, stem cell growth factor project, primary screen (AID 1071); details: higher = more signal;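 note: score merges 667 nm spot intensity and signal to noise from triplicate slides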
[5] = target: Neurogenic locus notch homolog protein 2 (Homo sapiens) (UniProt Q04721); assay: small molecules binding Notch2 protein – biochemical, small-molecule microarray, 635 nm fluorescence, stem cell growth factors, primary screen (AID 1073); details: higher = more signal
[6] = target: Pro-neuregulin-1, membrane-bound isoform (Homo sapiens) (UniProt Q02297); assay: small molecules binding neuregulin-1 protein – biochemical, small-molecule microarray, fluorescence 635/667, psychiatric disease protein project, primary screen (AID 1075); details: NRG1 binding, 635 nm fluorescence, higher = more signal;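 note: score combines 667 nm spot fluorescence with signal to noise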
Sequence of Pro-neuregulin-1, membrane-bound isoform (Homo sapiens) (Q02297 whole entry, looked up, the tested form may be a part, canonical isoform): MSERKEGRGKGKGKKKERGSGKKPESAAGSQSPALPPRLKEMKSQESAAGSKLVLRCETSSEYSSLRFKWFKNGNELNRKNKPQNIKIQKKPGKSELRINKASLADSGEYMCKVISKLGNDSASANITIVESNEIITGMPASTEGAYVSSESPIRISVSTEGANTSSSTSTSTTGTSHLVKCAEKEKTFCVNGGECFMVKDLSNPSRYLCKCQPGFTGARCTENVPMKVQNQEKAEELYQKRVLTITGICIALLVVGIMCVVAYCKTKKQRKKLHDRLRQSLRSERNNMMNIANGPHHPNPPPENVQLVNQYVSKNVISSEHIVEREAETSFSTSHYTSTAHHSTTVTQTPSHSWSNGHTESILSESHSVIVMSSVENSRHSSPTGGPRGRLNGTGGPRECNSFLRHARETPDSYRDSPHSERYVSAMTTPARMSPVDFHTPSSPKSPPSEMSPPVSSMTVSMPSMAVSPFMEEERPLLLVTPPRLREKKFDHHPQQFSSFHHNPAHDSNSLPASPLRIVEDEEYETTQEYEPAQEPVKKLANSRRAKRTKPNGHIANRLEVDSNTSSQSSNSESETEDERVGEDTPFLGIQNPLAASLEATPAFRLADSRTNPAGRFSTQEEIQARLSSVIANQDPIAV

[7] = system: Neuregulin-1 EGF-like domain; assay: small molecules binding NRG1 EGF domain – biochemical, small-molecule microarray, 635 nm fluorescence, primary screen (AID 1081); details: higher = more signal;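 note: binding of the protein to compounds printed on small-molecule microarray slides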
[8] = FRG1 expression reporter modulators in myotubes – cell-based, C2C12 myotubes, firefly/Renilla luciferase, luminescence, FRG1 inhibition for FSHD, primary screen (AID 1084); details: FRG1 promoter luciferase, higher = more signal, called active from +8 up or from −8 down
[9] = small molecules captured by biotinylated probe aFST – biochemical, small-molecule microarray, fluorescence 635/667, stem cell growth factor project, primary screen (AID 1086); details: higher = more signal;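 note: score merges 667 nm fluorescence with signal-to-noise of each printed compound spot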
[10] = binders of probe aHhip on microarray, primary screen, stem cell growth factor project, biochemical, small-molecule microarray, fluorescence 635/667 (AID 1087); details: higher = more signal;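 note: score merges spot fluorescence at 667nm with spot signal to noise ratio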
[11] = system: PRMT1 (protein arginine N-methyltransferase 1); assay: small molecules binding arginine methyltransferase PRMT1 – biochemical, small-molecule microarray, 635 nm fluorescence, primary screen (AID 1088); details: higher = more signal;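 note: binding of Prmt1 protein to compounds spotted on small-molecule microarray slides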
[12] = growth effects on S. cerevisiae YJM789 – YJM789 clinical isolate, OD600, 24 h, basal, primary screen (AID 1089); details: higher = more signal, called active from +8 up or from −8 down;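 note: growth of clinical yeast isolate S. cerevisiae YJM 789 seeded 1000 cells per well; test concentration not given here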
[13] = S. pombe growth modifiers, basal conditions – strain 972, OD600, 24 h, no modulator, primary screen (AID 1090);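 note: basal condition with compound alone and no growth modifier present; test concentration not given here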; details: S. pombe 972 growth, higher = more signal, called active from +8 up or from −8 down
[14] = budding yeast growth modifiers under rapamycin – strain BY4716, OD600, 96 h, primary screen (AID 1091); note: test concentration not given here; details: S. cerevisiae BY4716 + rapamycin, higher = more signal, called active from +8 up or from −8 down
[15] = target: Torsin-1A-interacting protein 2 (Homo sapiens) (UniProt Q8NFQ8); assay: small molecules binding lysate-expressed LULL1 – cell lysate, human LULL1 lysate, 635/667 nm fluorescence, primary screen (AID 1092); details: small-molecule microarray, hLULL1 lysate binding, 635 nm fluorescence; higher = more signal;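 note: probe is lysate of COS7 cells overexpressing human LULL1; score merges per-feature 667 nm fluorescence with signal-to-noise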
Sequence of Torsin-1A-interacting protein 2 (Homo sapiens) (Q8NFQ8 whole entry, looked up): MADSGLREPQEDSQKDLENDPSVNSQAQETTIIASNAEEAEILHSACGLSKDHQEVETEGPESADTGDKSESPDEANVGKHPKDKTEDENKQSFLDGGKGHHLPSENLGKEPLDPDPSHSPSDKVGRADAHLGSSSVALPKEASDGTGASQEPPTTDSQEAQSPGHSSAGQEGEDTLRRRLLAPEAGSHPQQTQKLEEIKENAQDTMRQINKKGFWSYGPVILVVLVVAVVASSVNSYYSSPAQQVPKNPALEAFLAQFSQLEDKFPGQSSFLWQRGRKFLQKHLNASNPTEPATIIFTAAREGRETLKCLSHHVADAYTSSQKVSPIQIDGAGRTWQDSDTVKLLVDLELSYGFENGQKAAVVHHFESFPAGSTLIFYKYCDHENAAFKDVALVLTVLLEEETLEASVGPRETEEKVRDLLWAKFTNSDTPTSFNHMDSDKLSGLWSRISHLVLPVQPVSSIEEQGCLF

[16] = optical density change of DRC41 E. coli – strain DRC41, OD650, 24 h, E. coli filamentation project, primary screen (AID 1093);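 note: MC1000 strain lacking acrAB efflux and sulA so SOS filamentation is blocked; test concentration not given here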; details: E. coli DRC41 growth, higher = more signal, called active from +8 up or from −8 down
[17] = probe aLefty2 binding to arrayed compounds – biochemical, biotinylated probe, 635/667 nm fluorescence, primary screen (AID 1094); details: small-molecule microarray, higher = more signal;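 note: score merges spot fluorescence near 667 nm with spot signal-to-noise ratio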
[18] = system: Noggin (protein binding on small-molecule microarray); assay: small molecules binding Noggin protein – biochemical, 635/667 nm fluorescence, primary screen (AID 1095); details: 635 nm fluorescence, higher = more signal;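 note: score merges 667 nm feature fluorescence with signal to noise over triplicate slides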
[19] = target: Neurogenic locus notch homolog protein 3 (Homo sapiens) (UniProt Q9UM47); assay: small molecules binding NOTCH3 protein – biochemical, 635/667 nm fluorescence, primary screen (AID 1096); details: small-molecule microarray, 635 nm fluorescence, higher = more signal
Sequence of Neurogenic locus notch homolog protein 3 (Homo sapiens) (Q9UM47 whole entry, looked up): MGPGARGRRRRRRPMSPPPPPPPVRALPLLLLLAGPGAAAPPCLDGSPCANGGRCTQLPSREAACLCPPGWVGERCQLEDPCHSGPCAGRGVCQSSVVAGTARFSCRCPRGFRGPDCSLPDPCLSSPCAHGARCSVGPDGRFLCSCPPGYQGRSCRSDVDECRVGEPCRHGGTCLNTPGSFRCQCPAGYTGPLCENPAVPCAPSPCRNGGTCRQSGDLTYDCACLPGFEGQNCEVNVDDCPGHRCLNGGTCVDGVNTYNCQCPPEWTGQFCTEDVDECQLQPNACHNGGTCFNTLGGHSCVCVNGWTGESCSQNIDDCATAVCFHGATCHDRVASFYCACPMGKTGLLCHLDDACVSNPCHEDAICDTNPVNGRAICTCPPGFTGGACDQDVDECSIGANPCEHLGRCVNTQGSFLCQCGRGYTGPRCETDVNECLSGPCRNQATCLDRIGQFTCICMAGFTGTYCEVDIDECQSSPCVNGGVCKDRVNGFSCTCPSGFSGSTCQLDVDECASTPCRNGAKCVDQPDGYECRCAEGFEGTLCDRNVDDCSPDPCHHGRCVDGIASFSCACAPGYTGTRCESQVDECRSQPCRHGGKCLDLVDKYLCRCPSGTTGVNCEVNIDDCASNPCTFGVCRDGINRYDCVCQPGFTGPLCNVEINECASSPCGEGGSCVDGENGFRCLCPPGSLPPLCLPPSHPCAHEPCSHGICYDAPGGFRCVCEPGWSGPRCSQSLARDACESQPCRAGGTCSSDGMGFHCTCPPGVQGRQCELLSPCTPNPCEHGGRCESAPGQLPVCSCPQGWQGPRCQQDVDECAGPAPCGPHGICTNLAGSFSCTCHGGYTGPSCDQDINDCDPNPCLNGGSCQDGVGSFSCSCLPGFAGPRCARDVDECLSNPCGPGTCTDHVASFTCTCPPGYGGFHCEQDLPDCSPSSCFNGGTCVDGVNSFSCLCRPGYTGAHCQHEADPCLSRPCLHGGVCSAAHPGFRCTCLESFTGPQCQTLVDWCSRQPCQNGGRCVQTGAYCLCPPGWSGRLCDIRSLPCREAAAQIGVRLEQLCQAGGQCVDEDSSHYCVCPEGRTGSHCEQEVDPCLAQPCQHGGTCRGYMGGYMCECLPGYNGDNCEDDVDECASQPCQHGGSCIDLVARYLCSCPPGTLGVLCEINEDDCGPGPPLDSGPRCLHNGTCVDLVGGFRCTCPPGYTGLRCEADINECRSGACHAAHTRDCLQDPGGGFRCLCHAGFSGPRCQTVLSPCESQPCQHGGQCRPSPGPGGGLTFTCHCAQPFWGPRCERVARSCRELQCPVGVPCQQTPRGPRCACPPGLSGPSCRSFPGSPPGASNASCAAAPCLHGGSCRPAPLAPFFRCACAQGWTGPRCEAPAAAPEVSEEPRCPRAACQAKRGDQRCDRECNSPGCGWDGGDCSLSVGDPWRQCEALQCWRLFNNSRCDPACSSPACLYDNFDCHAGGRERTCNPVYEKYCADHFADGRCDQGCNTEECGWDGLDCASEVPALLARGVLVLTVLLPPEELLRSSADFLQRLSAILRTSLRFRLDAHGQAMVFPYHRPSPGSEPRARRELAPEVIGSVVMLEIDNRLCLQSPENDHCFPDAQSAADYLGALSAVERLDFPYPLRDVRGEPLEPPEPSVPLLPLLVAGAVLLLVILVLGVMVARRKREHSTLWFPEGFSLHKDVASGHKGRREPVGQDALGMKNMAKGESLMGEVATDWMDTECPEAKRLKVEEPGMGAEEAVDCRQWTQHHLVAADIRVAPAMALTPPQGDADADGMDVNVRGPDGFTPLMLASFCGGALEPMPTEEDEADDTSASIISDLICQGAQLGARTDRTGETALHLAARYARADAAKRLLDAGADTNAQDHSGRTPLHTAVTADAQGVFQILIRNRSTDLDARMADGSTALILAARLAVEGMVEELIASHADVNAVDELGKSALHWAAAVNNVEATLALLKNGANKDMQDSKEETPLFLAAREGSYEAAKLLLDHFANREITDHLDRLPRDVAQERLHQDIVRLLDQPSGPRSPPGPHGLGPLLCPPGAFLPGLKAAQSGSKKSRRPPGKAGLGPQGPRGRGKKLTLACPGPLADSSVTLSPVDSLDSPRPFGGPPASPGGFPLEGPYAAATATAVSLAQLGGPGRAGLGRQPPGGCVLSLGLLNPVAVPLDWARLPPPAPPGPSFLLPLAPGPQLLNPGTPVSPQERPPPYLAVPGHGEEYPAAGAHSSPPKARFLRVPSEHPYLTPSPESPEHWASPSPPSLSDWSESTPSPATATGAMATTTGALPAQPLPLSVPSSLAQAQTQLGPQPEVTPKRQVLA

[20] = probe aEGFR binding to arrayed compounds – biochemical, biotinylated probe, 635/667 nm fluorescence, primary screen (AID 1097); details: small-molecule microarray, higher = more signal;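 note: probe is a biotinylated anti-EGFR antibody binding compounds printed on slides; score combines fluorescence near 667 nm and signal to noise of each spot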

| Structure (SMILES) | composite z-score [1] | composite z-score [2] | composite z-score [3] | composite z-score [4] | composite z-score [5] | composite z-score [6] | composite z-score [7] | z-score [8] | composite z-score [9] | composite z-score [10] | composite z-score [11] | z-score [12] | z-score [13] | z-score [14] | composite z-score [15] | z-score [16] | composite z-score [17] | composite z-score [18] | composite z-score [19] | composite z-score [20] |
| --- | --- | --- | --- | --- | --- | --- | --- | --- | --- | --- | --- | --- | --- | --- | --- | --- | --- | --- | --- | --- |
| C=C(CCCC)C(=O)CC[C@H](OC(=O)c1cccnc1)c1cccc(OCCO)c1 | 0.17 | -0.218 | -0.157 | 0.387 | -0.818 | 0.941 | 0.762 | -0.594 (inactive) | 0.0945 | -0.236 | 1.3 | 1.61 (inactive) | -0.86 (inactive) | 1.13 (inactive) | 1 | 0.241 (inactive) | -0.141 | 0.257 | -0.139 | -0.0818 |
| CO[C@H]1O[C@H](CO)[C@@H](OC(=O)Nc2ccc3c(c2)OCO3)[C@H](OC(=O)Nc2ccccc2)[C@H]1OC(=O)Nc1ccccc1 | -0.142 | 0.436 | 0.0166 | 1 | 0.828 | 1.12 | 1.35 | 2.74 (inactive) | 0.697 | -0.0645 | 1.54 | 1.67 (inactive) | 0.383 (inactive) | 1.76 (inactive) | 3.4 | -0.703 (inactive) | -0.0702 | 0.704 | 1.15 | -0.0354 |
| CCN(CC)c1ccc(N2CC=CC34O[C@@H]5C=CCCOC(=O)C5[C@H]3C(=O)N(CCCCCO)[C@@H]4C2=O)cc1 (stereo not given in full) | 0.373 | 2.13 | -0.116 | -0.851 | -0.788 | 1.78 | 1.01 | -0.736 (inactive) | 0.37 | -0.226 | -0.203 | -0.847 (inactive) | -1.3 (inactive) | -0.818 (inactive) | 0.965 | 2.85 (inactive) | -0.126 | -0.514 | -0.272 | -0.168 |
| CC1=C2[C@@H](CCc3ccccc3)OB(O)C[C@@H]2n2c(=O)n(-c3ccccc3)c(=O)n2C1 | -0.388 | -0.214 | -0.132 | 0.203 | 0.889 | 0.537 | 1.04 | -2.85 (inactive) | 0.156 | -0.34 | 1.02 | -0.237 (inactive) | -1.51 (inactive) | -0.535 (inactive) | 0.902 | -0.296 (inactive) | -0.179 | 0.416 | 0.666 | -0.111 |
| CCCN1C(=O)[C@@]2(CCC(=O)OC(C)(C)C)N=C(c3ccc(OCCCO)cc3)O[C@H]2c2ccccc21 | -0.0952 | 0.108 | -0.0243 | 0.102 | 0.312 | 0.0163 | 0.959 | -1.22 (inactive) | 0.0225 | -0.191 | 1.56 | -1.25 (inactive) | -1.19 (inactive) | 1.51 (inactive) | 2.64 | 1.2 (inactive) | 0.0272 | 1.82 | 0.518 | -0.0371 |
